The text below walks through data of PMC4336329 (PLoS ONE, 2015).

Among all 310,000 compounds or so, about 14,000 (4.5%) showed an effect of 50% or more. Effects have a minus sign here. Many of the other results were omitted from the sample, so strong results are more common in it than they were.
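Further: peak tail current of the secondary pulse compared with the same well before compound.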

human ether-à-go-go-related gene (hERG) potassium channel, sequence (Q12809 whole entry, looked up): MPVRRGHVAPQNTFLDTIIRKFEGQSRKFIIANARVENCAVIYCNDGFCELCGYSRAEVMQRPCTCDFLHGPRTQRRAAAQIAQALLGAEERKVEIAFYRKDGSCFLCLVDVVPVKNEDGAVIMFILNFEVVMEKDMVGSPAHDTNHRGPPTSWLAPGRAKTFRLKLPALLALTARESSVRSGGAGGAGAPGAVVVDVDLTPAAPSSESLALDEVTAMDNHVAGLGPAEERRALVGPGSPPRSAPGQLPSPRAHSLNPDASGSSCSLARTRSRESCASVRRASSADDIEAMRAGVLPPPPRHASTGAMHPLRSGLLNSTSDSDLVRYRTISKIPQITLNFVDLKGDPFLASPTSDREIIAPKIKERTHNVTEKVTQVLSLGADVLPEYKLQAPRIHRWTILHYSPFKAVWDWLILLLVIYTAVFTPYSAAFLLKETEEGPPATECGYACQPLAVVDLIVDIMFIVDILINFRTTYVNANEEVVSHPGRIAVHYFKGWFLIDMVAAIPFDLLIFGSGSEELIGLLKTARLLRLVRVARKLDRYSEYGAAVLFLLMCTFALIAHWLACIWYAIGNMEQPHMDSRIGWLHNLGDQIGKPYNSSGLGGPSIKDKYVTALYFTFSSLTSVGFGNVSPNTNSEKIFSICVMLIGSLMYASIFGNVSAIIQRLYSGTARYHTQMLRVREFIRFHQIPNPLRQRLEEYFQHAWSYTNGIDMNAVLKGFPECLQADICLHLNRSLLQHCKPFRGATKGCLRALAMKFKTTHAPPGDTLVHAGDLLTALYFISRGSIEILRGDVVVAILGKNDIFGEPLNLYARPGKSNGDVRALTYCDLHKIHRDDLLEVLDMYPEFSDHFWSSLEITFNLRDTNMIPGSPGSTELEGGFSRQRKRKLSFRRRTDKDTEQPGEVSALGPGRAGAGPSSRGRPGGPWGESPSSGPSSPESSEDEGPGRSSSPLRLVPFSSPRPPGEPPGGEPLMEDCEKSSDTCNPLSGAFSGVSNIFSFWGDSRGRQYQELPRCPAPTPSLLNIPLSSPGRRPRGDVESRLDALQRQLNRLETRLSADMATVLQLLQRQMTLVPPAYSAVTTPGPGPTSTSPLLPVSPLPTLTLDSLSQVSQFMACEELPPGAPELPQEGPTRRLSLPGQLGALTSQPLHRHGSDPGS

This test addresses human ether-à-go-go-related gene (hERG) potassium channel (human, UniProt Q12809). Description: primary screen, population patch clamp on CHO cells stably expressing hERG; higher = less effect of the substance.
As for `COc1ccc(C(=O)NC(C)c2nnc(SCC(=O)NC3CCCC3)n2C)cc1` (centres unmarked), the “hERG current change (%, negative = inhibition) at 10uM” value worked out at 4.98%.

Consider `Cc1ccnc2nc(C(=O)OCCOc3ccc(Cl)cc3)nn12`, for which the “hERG current change (%, negative = inhibition) at 10uM” value was -56.2%. The value for `C/C=C/c1ccc(OCCCCN2C(=O)NC(C)(C)C2=O)c(OC)c1` was -7.09%. The value for `CCOc1ccc(C(=O)NCC(=O)N2CCN(C/C=C/c3ccccc3)CC2)cc1OCC` was -41.7%; that for `CC(C)(C)NC(=O)C(Cc1ccccc1)NS(=O)(=O)c1cccc2nsnc12` (centres unmarked) was -1.39%; that for `COc1cc(CNC(C)(C)C)cc(Br)c1OCc1cccs1.Cl` was -28.7%.

Turning to `CN(CCC(=O)Nc1ccc(Cl)cc1)Cc1ccccc1.Cl`, the “hERG current change (%, negative = inhibition) at 10uM” value is recorded as -39.9%. With `O=C(CSc1ncc(C(=O)O)n1-c1ccc(F)cc1)NCc1ccc2c(c1)OCO2`, the “hERG current change (%, negative = inhibition) at 10uM” value came out at 35.8%.

In the case of `CC(C)S(=O)(=O)N1CCN(c2ccnc3cc(Cl)ccc23)CC1`, the “hERG current change (%, negative = inhibition) at 10uM” value is -71.6%. For `c1ccc2c(CN3CCCCC3)c[nH]c2c1` the value was -38%; for `CN(C(=O)COC(=O)C1CCN(S(=O)(=O)c2cccs2)CC1)c1ccccc1`, -14.1%. The value for `Cl.OC(COc1c(F)cc(Br)cc1F)CN1CCOCC1` (centres unmarked) was 2.28%.

Take `Cc1cc(Cl)ccc1OCCCC(=O)N1CCN(C)CC1`: the “hERG current change (%, negative = inhibition) at 10uM” value was -30%. For the compound `CCN1CCN(c2ccc(S(=O)(=O)N3CCCCC3)cc2NC(=O)c2cccc(NC(C)=O)c2)CC1`, the “hERG current change (%, negative = inhibition) at 10uM” value is listed as -71.3%. As to `CCN(CC(=O)Nc1cc(Cl)ccc1C)C(=O)c1cc([N+](=O)[O-])ccc1N1CCOCC1`, the “hERG current change (%, negative = inhibition) at 10uM” value is on record as -18.5%. With `COc1cccc(CN2CCN(C(=O)c3ccc(-c4ccccc4)cc3)CC2)c1`, the “hERG current change (%, negative = inhibition) at 10uM” value was -38.3%. For `COc1ccccc1N1C(=O)c2ccc(C(=O)Nc3cccc(C(C)=O)c3)cc2C1=O` the value was 1.69%; for `CCOC(=O)CSc1nc2ccccc2c(=O)n1CC(C)C`, -35.3%; for `COC(=O)c1cccc(C23CC4(C2)[C@H](CN(Cc2cccnc2)[C@@H]4c2ccccc2)C3c2ccccc2)c1` (some centres unmarked), 8.51%. The value for `CN(C)CCOC(=O)c1sc2ccccc2c1Cl.Cl` was -29.4%; that for `NNC(=O)c1ccc(Cn2cc(Br)cn2)cc1` was -2.07%. For `Br.CCCn1c(=N)n(CC(=O)c2ccc(Cl)cc2)c2ccccc21` the value was -53%; for `CC1CCN(S(=O)(=O)c2ccc3c(c2)N(CC(=O)NCCCN(Cc2ccccc2)C(C)C)C(=O)CO3)CC1`, -62.5%. Regarding `COc1ccc(/C=C(\NC(=O)c2ccc(Cl)cc2)C(=O)NCCCN2CCOCC2)cc1OC`, the “hERG current change (%, negative = inhibition) at 10uM” value amounted to 13.9%. For `N/C(Cc1ccc([N+](=O)[O-])cc1)=N\OC(=O)C1CCCCC1`, the “hERG current change (%, negative = inhibition) at 10uM” value is -3.44%. The value for `Br.Cc1cccc(C2CN(C)CCc3c2cc(O)c(O)c3Cl)c1` (centres unmarked) was -51.1%.
